# Several values for one entry are separate records, joined by “and”; a condition that tells them apart may be missing. Equal entries are not always repeated. Results filed as inconclusive are left out. Where a call stands in place of a potency, no number is given. Values without a mark were called inactive. Activity calls are given as the source filed them. Calls come from the whole dose curve; as a rule, active = well fitted curve in the direction sought with a large enough effect; inconclusive = small, poorly fitted or top-dose-only effect, or another doubt; inactive = no such curve, though single readings can be large; an effect the other way counts as inactive or inconclusive.
# Key:
# [1] = Primary qHTS for inhibitors of nuclear receptor binding SET domain protein 2 (NSD2) in an isogenic RCH-ACV NSD2 p.E1099K mutant (9B) (AID 1645876); details: RCH-ACV NSD2 E1099K (9B) viability, CellTiter-Glo, 72 h; series mostly up to 44.9 µM
# [2] = Primary qHTS for inhibitors of nuclear receptor binding SET domain protein 2 (NSD2) in an RCH-ACV wild type WT cells (2C) (AID 1645877); details: RCH-ACV (leukaemia line) NSD2 WT (2C) viability, CellTiter-Glo, 72 h; series mostly up to 44.9 µM
# Note: nearly all actives have a fitted effect of over 70% in size.
# Potency is the fitted concentration of half-maximal effect.
compound,measurement,setting,value
CC1(CO)CC2C(O)C(=O)C3(CO)CC3(C)C2C1 (stereo not drawn),Potency,[1],inactive
same,Potency,[2],inactive
CC(=O)O[C@@]1(C)C[C@@H](O)[C@]2(O)C=CO[C@@H](O[C@@H]3O[C@H](CO)[C@@H](O)[C@H](O)[C@H]3O)[C@@H]21,Potency,[1],inactive
same,Potency,[2],inactive
C=CC1(C)CC2=CCC3C(C)(C(=O)O)CCCC3(C)C2CC1OC(C)=O (stereo not drawn),Potency,[1],inactive
same,Potency,[2],inactive
COc1cc(/C=C/C(=O)OC2CC(C)=C(C(=O)O)/C2=C/CO[C@@H]2O[C@H](CO)[C@@H](O)[C@H](O)[C@H]2O)ccc1O (stereo partly drawn),Potency,[1],inactive
same,Potency,[2],inactive
CC(=O)O[C@@H]1C[C@@]23C[C@@]24CC[C@H](OC2OC[C@@H](O)[C@H](O)[C@H]2O)C(C)(C)[C@@H]4CC[C@H]3[C@]2(C)CC3OC4(C[C@@H](C)C3[C@@]12C)OCC1(C)OC14 (stereo partly drawn),Potency,[1],inactive
same,Potency,[2],inactive
CC1(C)O[C@@H]2C[C@H]3[C@@H]4CCC5=CC(=O)C=C[C@]5(C)[C@H]4[C@@H](O)C[C@]3(C)[C@]2(C(=O)CO)O1,Potency,[1],inactive
same,Potency,[2],46.8 nM (active)
CC1NC(=O)C(Cc2c[nH]c3ccccc23)NC1=O (stereo not drawn),Potency,[1],inactive
same,Potency,[2],inactive
CCC[C@@H]1C[C@@H](C(=O)N[C@@H]([C@H]2O[C@H](SC)[C@H](OP(=O)(O)O)[C@@H](O)[C@H]2O)[C@H](C)Cl)N(C)C1,Potency,[1],inactive
same,Potency,[2],inactive
COc1cc(-c2cccc(O)c2)cc2c1OCO2,Potency,[1],inactive
same,Potency,[2],inactive
CC(=O)O[C@H]1CC[C@@]2(CI)C(=CC[C@@H]3[C@@H]2CC[C@]2(C)[C@@H]([C@H](C)CCCC(C)C)CC[C@@H]32)C1,"activity change, negative = viability loss",[1],-4.5% [at 9.23 µM]
same,"activity change, negative = cell killing",[2],-14% [at 9.23 µM]
C/C=C(\C)C(=O)O[C@H]1[C@H](O)[C@]2(COC(C)=O)[C@H](O)C[C@]3(C)C(=CCC4[C@@]5(C)CC[C@H](O[C@@H]6O[C@H](C(=O)O)[C@@H](O[C@@H]7O[C@H](CO)[C@@H](O)[C@H](O)[C@H]7O)[C@H](O)[C@H]6O[C@@H]6O[C@H](CO)[C@@H](O)[C@H](O)[C@H]6O)[C@](C)(CO)C5CC[C@]43C)[C@@H]2CC1(C)C (stereo partly drawn),"activity change, negative = viability loss",[1],0.0444% [at 9.23 µM]
same,"activity change, negative = cell killing",[2],-12.8% [at 9.23 µM]
COc1c(C)c2c(c(O)c1C/C=C(\C)CC/C=C(\C)CCC(=O)O)C(=O)OC2,Potency,[1],inactive
same,Potency,[2],inactive
CN1C(=O)c2ccccc2NC(=O)[C@]12O[C@@H]2c1cccc(O)c1,Potency,[1],inactive
same,Potency,[2],inactive
C[C@@H]1C[C@H]2[C@@H]3CCC4=CC(=O)C=C[C@]4(C)[C@@]3(F)[C@@H](O)C[C@]2(C)[C@@]1(O)C(=O)COP(=O)(O)O,Potency,[1],inactive
same,Potency,[2],91.6 nM (active)
COc1cc(C2Oc3c(O)cc(CCCO)cc3C2CO)ccc1O[C@H]1O[C@H](C)[C@@H](O)[C@H](O)[C@@H]1O (stereo partly drawn),Potency,[1],inactive
same,Potency,[2],inactive
CC1CCC2(O1)C(C)(C)CC(O[C@@H]1O[C@H](CO[C@@H]3OC[C@](O)(CO)[C@H]3O)[C@@H](O)[C@H](O)[C@H]1O)CC2(C)O (stereo partly drawn),Potency,[1],inactive
same,Potency,[2],inactive
C/C=C(\C)C(=O)O[C@@H](C)[C@H]1CC[C@]2(O)C3CCC4C[C@@H](OC5CC(OC)C(OC6CC(OC)C(OC7CC(OC)C(OC8OC(C)C(OC9OC(CO)C(O)C(O)C9O)C(OC)C8O)C(C)O7)C(C)O6)C(C)O5)CC[C@]4(C)C3[C@H](O)[C@@H](O)[C@]12C (stereo partly drawn),"activity change, negative = viability loss",[1],-6.35% [at 9.23 µM]
same,"activity change, negative = cell killing",[2],-1.09% [at 9.23 µM]
CC(=O)OC[C@@]12[C@@H](OC(C)=O)C[C@@H](C)[C@](C)([C@@H]3C[C@H]4C=CO[C@H]4O3)[C@H]1CCC[C@]21CO1,Potency,[1],inactive
same,Potency,[2],inactive
CC(C)=CCCC1(C)Oc2cc3c(c4c2C2C(O4)C(C)(O)CCC21)CN(C(CCC(=O)O)C(=O)O)C3=O (stereo not drawn),Potency,[1],inactive
same,Potency,[2],inactive
C/C=C(\C)C(=O)OC[C@H]1O[C@H](O[C@H]2O[C@H](CO)[C@@H](OC(=O)/C(C)=C/C)[C@H](O)[C@H]2O[C@@H]2O[C@H](CO)[C@@H](O)[C@H](O)[C@H]2O)[C@H](O[C@@H]2O[C@H](CO)[C@@H](O)[C@H](O)[C@H]2O)[C@@H](O)[C@@H]1O,outcome,[1],inactive [at 9.23 µM]
same,outcome,[2],inactive [at 9.23 µM]
CC12CCC3c4ccc(O)cc4CCC3C1CCC2OC1OC(C(=O)O)C(O)C(O)C1O (stereo not drawn),Potency,[1],inactive
same,Potency,[2],inactive
C/C=C/C=C/C=C/C(=O)O[C@@H]1C=C(CO)C(O)(C(=O)O)[C@@]2(C)CCCC(C)(C)[C@H]12 (stereo partly drawn),Potency,[1],inactive
same,Potency,[2],inactive
OCc1ccccc1O[C@@H]1O[C@H](CO)[C@@H](O)[C@H](O)[C@H]1O,Potency,[1],inactive
same,Potency,[2],inactive
CC1CCC2(NC1)OC1C(=O)C3C4CCC5CC(O[C@@H]6O[C@H](CO)[C@@H](O)[C@H](O)[C@H]6O[C@@H]6O[C@@H](C)[C@H](O)[C@@H](O)[C@H]6O)CCC5(C)C4CCC3(C)C1C2C (stereo partly drawn),Potency,[1],inactive
same,Potency,[2],inactive
CC(C)=CCC/C(C)=C/CC/C(C)=C/CC[C@]1(C)CCc2cc(O)cc(C)c2O1,Potency,[1],inactive
same,Potency,[2],inactive
CC(C)CNC(=O)/C=C/CCCCc1ccc2c(c1)OCO2,Potency,[1],inactive
same,Potency,[2],inactive
O=C(/C=C/c1ccc(O)cc1)OCC1=C[C@@H](O)[C@@H]2C=CO[C@@H](O[C@@H]3O[C@H](CO)[C@@H](O)[C@H](O)[C@H]3O)[C@H]12,Potency,[1],inactive
same,Potency,[2],inactive
C=C1CCC2C(C)(C)CC(=O)CC2(C)C1CCC(C)CCOC(C)=O (stereo not drawn),Potency,[1],inactive
same,Potency,[2],inactive
O=C(/C=C/c1ccc(O)cc1)O[C@H]1[C@@H]2C=CO[C@@H](O[C@@H]3O[C@H](CO)[C@@H](O)[C@H](O)[C@H]3O)[C@@H]2[C@@]2(CO)O[C@@H]12,Potency,[1],inactive
same,Potency,[2],inactive
CC1(O)CCC2C(C(=O)O)=COC(OC3OC(CO)C(O)C(O)C3OC(=O)/C=C/c3ccc(O)cc3)C21 (stereo not drawn),Potency,[1],inactive
same,Potency,[2],inactive
CC1=CCC2C(C)(CO)CCCC2(CO)C1CO (stereo not drawn),Potency,[1],inactive
same,Potency,[2],inactive
CC1CC(O)CC(C)(C)C1(O)CCO (stereo not drawn),Potency,[1],inactive
same,Potency,[2],inactive
CC1(C)CC2C3=CCC4C5(C)CCC(OC6OC(CO)C(O)C(OC7OC(CO)C(O)C(OC8OC(CO)C(O)C(OC9OC(COC%10OC(CO)C(O)C(O)C%10O)C(O)C(O)C9O)C8O)C7O)C6O)C(C)(C)C5CCC4(C)C3(C)CCC2(C(=O)O)CC1O (stereo not drawn),outcome,[1],inactive [at 9.23 µM]
same,"activity change, negative = cell killing",[2],4.6% [at 9.23 µM]
CC(C)(OC1OC(CO)C(O)C(O)C1O)C1CCC(O)(CO)C2CC(O)C(C)(O)C2C1 (stereo not drawn),Potency,[1],inactive
same,Potency,[2],inactive
C=C1CC[C@@H]2[C@](C)(CO[C@@H]3O[C@H](CO)[C@@H](O)[C@H](O)[C@H]3O)CCC[C@@]2(C)[C@@H]1CCC1=CCOC1=O,Potency,[1],inactive
same,Potency,[2],inactive
CC(=O)c1c(C)cc(O)cc1O[C@@H]1O[C@H](CO)[C@@H](O)[C@H](O)[C@H]1O,Potency,[1],inactive
same,Potency,[2],inactive
CC[C@H](/C=C/[C@@H](C)[C@H]1CC[C@H]2[C@@H]3CC=C4C[C@@H](O)CC[C@]4(C)[C@H]3CC[C@]12C)C(C)C,outcome,[1],inactive [at 4.96 µM]
same,outcome,[2],inactive [at 4.96 µM]
CCS(=O)(=O)N1CCC([C@@H](C)n2c(C)c(C(=O)NCc3c(OC)cc(C)[nH]c3=O)c3ccccc32)CC1,Potency,[1],inactive
same,Potency,[2],inactive
COC(=O)C1=COC(O[C@@H]2O[C@H](CO)[C@@H](O)[C@H](O)[C@H]2O)/C(=C\COC(=O)c2ccc(OC3OC(CO)C(O)C(O)C3O)c(OC)c2)C1CC(=O)OCCc1ccc(O)cc1 (stereo partly drawn),outcome,[1],inactive [at 9.23 µM]
same,outcome,[2],inactive [at 9.23 µM]
CCOc1cc2ncc(C#N)c(Nc3ccc(OCc4ccccn4)c(Cl)c3)c2cc1NC(=O)/C=C/CN(C)C,Potency,[1],282 nM (active) and 1.32 µM (active)
same,Potency,[2],282 nM (active) and 833 nM (active)
CC(C)CC1(C(=O)OCc2ccc(O[C@@H]3O[C@H](CO)[C@@H](O)[C@H](O)[C@H]3O)cc2)CC(=O)OC(C(=O)O)CC(=O)OCC2OC(O1)C(OC(=O)/C=C/c1ccc(O)cc1)C(O)C2O (stereo partly drawn),"activity change, negative = viability loss",[1],1.01% [at 9.23 µM]
same,"activity change, negative = cell killing",[2],0.208% [at 9.23 µM]
CC(C)C(C#N)O[C@@H]1O[C@H](CO[C@@H]2OC[C@](O)(CO)[C@H]2O)[C@@H](O)[C@H](O)[C@H]1O (stereo partly drawn),Potency,[1],inactive
same,Potency,[2],inactive
CC1=CC(=O)OC(C)(CC(C)(O)C(=O)O)C1 (stereo not drawn),Potency,[1],inactive
same,Potency,[2],inactive
CC(C)c1ccc(CC(=O)N2CCC[C@@H](c3cccc(OC(C)(C)C(=O)O)c3)C2)cc1,Potency,[1],inactive
same,Potency,[2],inactive
CN1C(=O)N[C@@H](Cc2c[nH]c3c(Cl)cccc23)C1=O,Potency,[1],inactive
same,Potency,[2],inactive
C=CC(C)(O)CC/C=C(\C)C(=O)OCC1OC(OC2CCC3(C)C(CCC4(C)C3CC=C3C5CC(C)(C)C(O)CC5(C(=O)O)CCC34C)C2(C)C)C(O)C(OC2OC(CO)C(O)C(OC3OC(CO)C(O)C(OC4OC(COC5OC(CO)C(O)C(O)C5O)C(O)C(O)C4O)C3O)C2O)C1O (stereo not drawn),outcome,[1],inactive [at 9.23 µM]
same,"activity change, negative = cell killing",[2],4.93% [at 9.23 µM]
COC(=O)CC1(O)C(=O)Nc2ccccc21 (stereo not drawn),Potency,[1],inactive
same,Potency,[2],inactive
COc1cc(/C=C/CO)ccc1O[C@@H]1O[C@H](CO)[C@@H](O)[C@H](O)[C@H]1O,Potency,[1],inactive
same,Potency,[2],inactive
CC(C)CC(=O)O[C@@H]1OC=C(CO[C@@H]2O[C@H](CO[C@@H]3O[C@H](CO)[C@@H](O)[C@H](O)[C@H]3O)[C@@H](O)[C@H](O)[C@H]2O)[C@H]2C[C@H](O)[C@@H](CO)[C@@H]12,Potency,[1],inactive
same,Potency,[2],inactive

# Source: PubChem BioAssay (NCATS)
